Experimental findings from PubChem BioAssay (NCI) are described below.

Among the test systems are DU-145 prostate; K-562 leukemia; MALME-3M melanoma; MDA-MB-231 breast; RXF 393 renal; SF-268 CNS; SF-295 CNS; SF-539 CNS; UACC-257 melanoma; M14 melanoma; HCT-15 colon; HT29 colon; SNB-75 CNS; U251 CNS; PC-3 prostate; SK-MEL-5 melanoma; UACC-62 melanoma; LOX IMVI melanoma; SK-MEL-28 melanoma; SNB-19 CNS.
Holding throughout (assay): NCI-60 one-dose screen, 48 h (100 = growth as untreated, 0 = no growth, -100 = all killed)
What all share (conditions): 10 µM unless noted

Molecules are shown by their SMILES. Compounds without any hit were thinned out: in the full panel of roughly 83,000, 20% have a hit.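 96-well plates, one dose, 48 hours. Percent growth reported; active if below 10.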 Values without a mark were called inactive. The source made the active and inactive calls.

As to `Cc1ccc(/C=C2\Oc3cc(OCC(=O)c4ccc(Cl)cc4)ccc3C2=O)cc1`, the growth with DU-145 prostate is 112%; in the assay on K-562 leukemia it was 95.2%; in the assay on MALME-3M melanoma, 90%; in the assay with MDA-MB-231 breast it was 107%; with RXF 393 renal, 99.5%; with SF-268 CNS, 119%. For the same molecule, the growth in the assay with SF-295 CNS was 114%; in the assay with SF-539 CNS it was 103%; in the assay with UACC-257 melanoma it was 98.1%; in the assay with M14 melanoma it was 102%; with HCT-15 colon, 93.1%; with HT29 colon, 104%. Also, the growth is 103% in the assay with SNB-75 CNS; 97.5% in the assay with U251 CNS; 428% with PC-3 prostate; 86.3% with SK-MEL-5 melanoma; 92.7% in the assay with UACC-62 melanoma; 98.8% in the assay with LOX IMVI melanoma. Further, the growth in the assay on SK-MEL-28 melanoma is 48.4%.
Take `Oc1ccccc1N=Cc1c(O)ccc2ccccc12`: the growth with DU-145 prostate was 82.3%; with K-562 leukemia, 80.3%; in the assay with MALME-3M melanoma it was 82.9%; with MDA-MB-231 breast, 57%; with RXF 393 renal, 79.2%; in the assay on SF-268 CNS it was 78.4%. Further, the growth in the assay on SF-295 CNS is 53.9%; in the assay on SF-539 CNS, 80%; with UACC-257 melanoma, 93.2%; in the assay with M14 melanoma, 62.7%; with HCT-15 colon it was 77.8%; in the assay with HT29 colon, 82.9%. The growth in the assay on SNB-75 CNS was 69.8%; in the assay on U251 CNS, 83.3%; in the assay on PC-3 prostate, 61.3%; with SK-MEL-5 melanoma, 77.3%; in the assay on UACC-62 melanoma, 63.8%; in the assay on LOX IMVI melanoma, 61.7%. The growth with SK-MEL-28 melanoma is 113%.
`O=c1c(/C=C/c2ccco2)nnc(SCCN2CCOCC2)n1/N=C/c1ccc([N+](=O)[O-])cc1`: the growth in the assay on DU-145 prostate is 111%; with K-562 leukemia, 93.3%; in the assay with MALME-3M melanoma, 95.9%; in the assay on MDA-MB-231 breast it was 103%; in the assay with RXF 393 renal, 87.6%; in the assay with SF-268 CNS, 96.5%. For the same molecule, the growth was 107% in the assay with SF-295 CNS; 94% with SF-539 CNS; 94.1% in the assay with UACC-257 melanoma; 99.9% with M14 melanoma; 99% with HCT-15 colon; 106% in the assay on HT29 colon. For the same molecule, the growth is 99.9% with SNB-75 CNS; 104% with U251 CNS; 96.5% in the assay on PC-3 prostate; 91.1% with SK-MEL-5 melanoma; 96.2% in the assay on UACC-62 melanoma; 106% in the assay on LOX IMVI melanoma. Moreover, the growth in the assay on SK-MEL-28 melanoma was 104%.
For the molecule `CN1CCN(Cc2ccc(NC(=O)c3[nH]ncc3Nc3ncnc4c3CCC4)cc2)CC1`, the growth with DU-145 prostate was 5.56% (active); in the assay on K-562 leukemia, 6.23% (active); in the assay with MALME-3M melanoma it was 4.81% (active); with MDA-MB-231 breast, -11.8% (active); with RXF 393 renal, -49.7% (active); in the assay on SF-268 CNS, 4.07% (active). Further, the growth with SF-295 CNS was 31.2%; in the assay on SF-539 CNS, -37.8% (active); in the assay on UACC-257 melanoma, 37.7%; with M14 melanoma, 21.7%; in the assay with HCT-15 colon it was 13.7%; in the assay with HT29 colon, 9.71% (active). The growth is -22.6% (active) in the assay with SNB-75 CNS; 15.4% in the assay on U251 CNS; 9.21% (active) in the assay on PC-3 prostate; 9.53% (active) with SK-MEL-5 melanoma; 9.97% (active) in the assay with UACC-62 melanoma; 7.49% (active) in the assay on LOX IMVI melanoma. Moreover, in the assay on SK-MEL-28 melanoma, the growth is 5.62% (active).
Take `COc1nc2c(cc1S(=O)(=O)c1ccccc1)CCc1c-2cnn1-c1ccc(Cl)cc1`: the growth in the assay with DU-145 prostate was 110%; with K-562 leukemia, 97.2%; in the assay with MALME-3M melanoma, 96.8%; with MDA-MB-231 breast, 95.3%; in the assay with RXF 393 renal, 96.2%; in the assay on SF-268 CNS it was 104%. The growth was 88.3% with SF-295 CNS; 100% in the assay with SF-539 CNS; 106% in the assay on UACC-257 melanoma; 97.5% in the assay with M14 melanoma; 93.8% in the assay on HCT-15 colon; 89.3% in the assay with HT29 colon. In addition, the growth was 92.3% with SNB-75 CNS; 92.1% in the assay with U251 CNS; 88.2% in the assay on PC-3 prostate; 94.8% in the assay with SK-MEL-5 melanoma; 88.7% in the assay on UACC-62 melanoma; 96.2% in the assay on LOX IMVI melanoma. In the assay on SK-MEL-28 melanoma, the growth was 88.8%.
Take `Cc1cc(=O)oc2cc(Oc3nc(-c4cccs4)cn4c(-c5cccs5)cnc34)ccc12`: the growth with DU-145 prostate was 55.4%; with K-562 leukemia it was 81.6%; with MALME-3M melanoma, 39.1%; with MDA-MB-231 breast, 63.2%; in the assay with RXF 393 renal, 63.6%; in the assay with SF-268 CNS, 76.3%. Moreover, the growth in the assay on SF-295 CNS was 47.5%; in the assay on SF-539 CNS it was 60%; in the assay with UACC-257 melanoma, 48.2%; in the assay on M14 melanoma, 67.5%; with HCT-15 colon, 72.9%; in the assay with HT29 colon, 46.6%. Moreover, the growth was 35.6% in the assay with SNB-75 CNS; 47.5% in the assay on U251 CNS; 53% with PC-3 prostate; 42.5% with SK-MEL-5 melanoma; 71.1% with UACC-62 melanoma; 38.4% in the assay with LOX IMVI melanoma. In the assay with SK-MEL-28 melanoma, the growth is 23.9%.
In the case of `CN[C@@]12CC3(C=CC(=O)C=C3)O[C@]1(Cc1ccc(OC)cc1)N(C)C(=O)N2`, the growth is 101% in the assay with DU-145 prostate; 13.1% in the assay on K-562 leukemia; 107% in the assay with MALME-3M melanoma; 110% in the assay with MDA-MB-231 breast; 50.7% in the assay with RXF 393 renal; 96.7% in the assay with SF-268 CNS. Further, the growth in the assay with SF-295 CNS was 109%; with SF-539 CNS, 45.3%; with UACC-257 melanoma, 78.8%; with M14 melanoma, 63%; in the assay on HCT-15 colon, -47.9% (active); in the assay on HT29 colon, 8.19% (active). The growth was 74.3% with SNB-75 CNS; 92.2% with SNB-19 CNS; 66.8% with PC-3 prostate; 77.1% in the assay with SK-MEL-5 melanoma; 54.7% with UACC-62 melanoma; 10.3% in the assay with LOX IMVI melanoma. Further, the growth in the assay on SK-MEL-28 melanoma is 46.7%.
`Clc1nc(Cl)c2c3c(sc2n1)CCCC3`: the growth in the assay on DU-145 prostate is -55.3% (active); with K-562 leukemia, -33.2% (active); in the assay with MALME-3M melanoma, 45%; with MDA-MB-231 breast, 62.4%; in the assay with RXF 393 renal it was -19.4% (active); in the assay with SF-268 CNS, 26.1%. For the same molecule, the growth with SF-295 CNS is 104%; with SF-539 CNS it was 105%; in the assay with UACC-257 melanoma it was 81.2%; in the assay with M14 melanoma it was 21.1%; with HCT-15 colon it was 26.7%; in the assay on HT29 colon, 11.3%. Moreover, the growth with SNB-75 CNS was 89%; in the assay on U251 CNS, 49.7%; in the assay on PC-3 prostate it was 63.8%; in the assay on SK-MEL-5 melanoma, 50.8%; in the assay with UACC-62 melanoma it was 92.9%; with LOX IMVI melanoma it was 13.4%. Also, the growth in the assay with SK-MEL-28 melanoma was 55.1%.
